High-throughput results: PubChem, several laboratories
The list is not random: actives were taken first. Their share in the collection is about 0.73%.
Vc quorum ag-1: quorum light induction in luxS cqsA deficient V. cholerae | V. cholerae BH1578 lux reporter, luminescence, 6 h | activation, % at 18.7 µM | hit rate 0.16% among 350,000; in the data active = activation mostly above about 9.7%, no sharp cut-off
DUSP3 inh: inhibitors of human VHR1 phosphatase (DUSP3); P51452; recombinant VHR phosphatase, pNPP absorbance; inhibition, % at 13.3 µM; hit rate 0.52% among 290,000; AID 1654; in the data active = inhibition above about 50%
Yp Topo-I inh: blocks Yersinia pestis topoisomerase I activity. AID 504884. hit rate 0.064% among 360,000. Y. pestis Topo-I cleavage product accumulation, plate reader. activity, % at 10 µM; in the data active = activity above about 50%, passing the limit was not always enough
Mtb BioA inh: BioA (M. tuberculosis) enzyme inhibition. purified M. tuberculosis BioA enzyme, plate reader. inhibition, % at 9.99 µM. hit rate 0.096% among 360,000. AID 602481; in the data active = inhibition above about 40%
TcdB inh: inhibitors of Clostridioides difficile toxin B glycohydrolase. AID 652162. TcdB glycohydrolase enzymatic assay, plate reader. hit rate 0.24% among 350,000. inhibition, % at 9.99 µM. P18177; in the data active = inhibition above about 10%
Target sequence (P18177 whole entry, looked up): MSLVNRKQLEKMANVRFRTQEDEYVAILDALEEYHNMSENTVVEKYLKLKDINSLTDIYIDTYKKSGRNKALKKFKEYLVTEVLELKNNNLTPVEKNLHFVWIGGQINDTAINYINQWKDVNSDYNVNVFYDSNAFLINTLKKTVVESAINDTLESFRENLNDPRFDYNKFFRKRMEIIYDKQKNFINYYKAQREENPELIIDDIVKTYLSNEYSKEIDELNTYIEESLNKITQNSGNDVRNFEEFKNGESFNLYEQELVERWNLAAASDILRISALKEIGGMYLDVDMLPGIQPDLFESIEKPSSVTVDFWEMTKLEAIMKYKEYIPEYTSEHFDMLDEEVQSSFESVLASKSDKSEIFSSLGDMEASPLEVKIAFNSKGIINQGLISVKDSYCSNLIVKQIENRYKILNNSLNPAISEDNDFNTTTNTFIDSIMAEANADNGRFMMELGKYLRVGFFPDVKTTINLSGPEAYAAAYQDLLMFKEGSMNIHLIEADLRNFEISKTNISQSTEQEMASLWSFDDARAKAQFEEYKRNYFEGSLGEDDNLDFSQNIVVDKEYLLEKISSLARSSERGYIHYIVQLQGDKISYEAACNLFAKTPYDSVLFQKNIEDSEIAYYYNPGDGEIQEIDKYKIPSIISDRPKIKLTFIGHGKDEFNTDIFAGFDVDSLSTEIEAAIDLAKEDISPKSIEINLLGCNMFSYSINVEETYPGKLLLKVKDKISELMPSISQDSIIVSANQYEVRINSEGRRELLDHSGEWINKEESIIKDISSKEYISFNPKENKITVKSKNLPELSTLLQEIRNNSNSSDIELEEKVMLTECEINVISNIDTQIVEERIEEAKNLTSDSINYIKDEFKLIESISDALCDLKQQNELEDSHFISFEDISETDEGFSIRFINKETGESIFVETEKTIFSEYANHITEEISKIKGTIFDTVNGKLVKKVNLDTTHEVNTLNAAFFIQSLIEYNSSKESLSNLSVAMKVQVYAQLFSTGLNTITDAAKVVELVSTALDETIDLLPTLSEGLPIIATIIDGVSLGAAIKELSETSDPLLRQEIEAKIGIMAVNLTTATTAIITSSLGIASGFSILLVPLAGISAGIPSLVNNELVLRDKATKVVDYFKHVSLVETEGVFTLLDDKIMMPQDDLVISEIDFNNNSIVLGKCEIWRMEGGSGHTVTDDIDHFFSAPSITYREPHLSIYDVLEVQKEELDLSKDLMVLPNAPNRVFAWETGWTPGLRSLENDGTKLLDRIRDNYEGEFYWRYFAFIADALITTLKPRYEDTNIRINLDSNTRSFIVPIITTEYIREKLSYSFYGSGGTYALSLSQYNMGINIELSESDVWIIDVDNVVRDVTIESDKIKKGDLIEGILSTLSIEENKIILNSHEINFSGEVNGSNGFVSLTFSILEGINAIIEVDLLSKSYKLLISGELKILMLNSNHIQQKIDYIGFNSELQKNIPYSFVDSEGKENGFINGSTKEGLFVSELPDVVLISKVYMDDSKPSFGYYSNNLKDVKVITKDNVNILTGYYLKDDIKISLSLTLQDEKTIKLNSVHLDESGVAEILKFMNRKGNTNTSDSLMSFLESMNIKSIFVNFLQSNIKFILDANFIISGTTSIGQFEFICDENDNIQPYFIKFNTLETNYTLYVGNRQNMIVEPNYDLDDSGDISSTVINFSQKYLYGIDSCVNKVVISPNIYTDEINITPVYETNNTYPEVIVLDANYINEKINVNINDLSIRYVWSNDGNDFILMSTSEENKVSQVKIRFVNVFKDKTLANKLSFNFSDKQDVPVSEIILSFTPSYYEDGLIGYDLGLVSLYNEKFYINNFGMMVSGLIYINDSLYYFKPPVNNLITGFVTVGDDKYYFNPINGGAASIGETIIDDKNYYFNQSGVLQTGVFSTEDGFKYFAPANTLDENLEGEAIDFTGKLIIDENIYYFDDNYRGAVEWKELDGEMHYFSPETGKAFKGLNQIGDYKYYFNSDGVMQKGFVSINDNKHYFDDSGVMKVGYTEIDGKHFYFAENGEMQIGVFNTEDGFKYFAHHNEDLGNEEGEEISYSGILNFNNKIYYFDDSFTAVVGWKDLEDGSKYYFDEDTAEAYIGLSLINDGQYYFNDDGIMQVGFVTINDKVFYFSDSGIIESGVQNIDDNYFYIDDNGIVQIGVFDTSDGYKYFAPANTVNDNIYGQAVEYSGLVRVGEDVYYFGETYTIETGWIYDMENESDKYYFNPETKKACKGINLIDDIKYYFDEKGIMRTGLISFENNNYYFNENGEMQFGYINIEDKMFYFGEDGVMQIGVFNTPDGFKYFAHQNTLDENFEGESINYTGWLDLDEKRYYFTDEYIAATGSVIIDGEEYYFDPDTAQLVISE
Vc quorum ag-2: quorum light induction in BH1578 reporter strain. 620 tested, under 10 active. shares compounds with Vc quorum ag-1. activation, % at 50 µM. V. cholerae BH1578 lux reporter, luminescence, 6 h; call rule not given here
HeLa 24h tox: HeLa cell viability loss at 24 h; shares compounds with Vc quorum ag-1; CellTiter-Glo ATP luminescence; activity change, negative = cytotoxicity, % at 35 µM; 25 tested, under 10 active; AID 624140;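 active = signal drop with fitted half-maximal concentration at or below twice the highest valid dose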
Hits are given with their value; - = inactive; . = no result given.

SMILES | Vc quorum ag-1 | DUSP3 inh | Yp Topo-I inh | Mtb BioA inh | TcdB inh | Vc quorum ag-2 | others
CCN1[C@@H]2Cn3c(ccc(-c4ccccc4OC)c3=O)[C@H]1[C@@H](C(=O)N1CCOCC1)[C@@H]2CO | . | . | . | - | - | .
CC1=CC2=NC(=O)/C(=C\c3cc(C)n(-c4ccccc4)c3C)C(=N)N2O1 | - | - | - | - | - | .
CCn1c(CC(=O)Nc2cccc(Cl)c2Cl)nnc1SCCOc1ccc(OC)cc1 | . | - | - | . | - | - | HeLa 24h tox=-
O=C(C[C@H]1C[C@@H]2c3cc(NC(=O)CC4CC4)ccc3O[C@@H]2[C@@H](CO)O1)NCc1ccc2c(c1)OCO2 | . | . | . | - | - | .
COC(=O)c1cc(COC(=O)c2ccc(OC)c(S(=O)(=O)N3CCCC3)c2)oc1C | - | - | - | - | . | -
CCC(=O)c1ccc(N2CCCCCC2)c(F)c1 | 44 | - | - | - | . | -
CN1C(=O)c2cc(NC(=O)c3ccc(C#N)cc3)ccc2OC[C@H]2O[C@@H](CC(=O)NC3Cc4ccccc4C3)CC[C@@H]21 | . | . | . | - | - | .
CO[C@@H]1CN(C)C(=O)c2ccc(NC(=O)Nc3ccccc3F)cc2OC[C@H](C)NC[C@@H]1C | . | . | . | - | - | .
CC1CCCN(C(=O)Cn2c(-c3nonc3N)nc3ccccc32)C1 (stereo not drawn) | - | - | - | - | . | -
CCCCN(Cc1nc2ccccc2c(=O)[nH]1)C(=O)CN1C(=O)NC2(CCCCC2)C1=O | 110 | . | - | - | - | -
C[C@H]1CN([C@@H](C)CO)C(=O)c2cccc(NC(=O)C3CC3)c2O[C@H]1CN(C)S(=O)(=O)c1cccs1 | - | . | - | - | - | -
O=C(Nc1cccc(-c2ccc(N3CCOCC3)nn2)c1)c1ccc([N+](=O)[O-])cc1 | - | . | - | - | - | -
O=C(CN1C(=O)COc2ccccc21)c1ccc(Cl)cc1 | 17 | - | - | - | . | -
O=[N+]([O-])c1ccc(S(=O)(=O)NCC(c2cccnc2)N2CCc3ccccc32)cc1 (stereo not drawn) | - | . | - | - | - | -
C[C@@H]1CN([C@H](C)CO)S(=O)(=O)c2ccc(-c3cncnc3)cc2O[C@@H]1CN(C)C(=O)Cc1ccccc1 | . | . | . | - | - | .
O=C(COC(=O)c1ccc(O)cc1)c1ccc2c(c1)OCCO2 | - | . | - | - | - | -
CCOc1ccc(S(=O)(=O)N(CCO)CCO)cc1-c1nc2c(C(C)(C)C)nn(C)c2c(=O)[nH]1 | - | - | - | . | . | -
Cc1ccc(NS(=O)(=O)c2ccccc2)c(NS(=O)(=O)c2ccccc2)c1 | - | . | - | - | - | .
CCC(=O)Nc1ccc2c(c1)OC[C@@H](C)N(C(=O)CN(C)C)C[C@H](C)[C@@H](OC)CN(C)C2=O | . | . | . | - | - | .
Cn1nc(-c2ccc(OCC(=O)NCC3CCCO3)cc2)c2ccccc2c1=O (stereo not drawn) | - | - | - | - | . | -
Cc1noc(C)c1NC(=O)Nc1cccc2c1O[C@H](CN(C)S(=O)(=O)c1cccs1)[C@@H](C)CN([C@H](C)CO)C2=O | - | . | - | - | - | -
CCCCNC(=O)Nc1cc(C)on1 | - | - | - | - | . | -
Cc1noc(C)c1S(=O)(=O)Nc1ccc2c(c1)C(=O)N([C@@H](C)CO)C[C@H](C)[C@H](CN(C)Cc1ccc(C(=O)O)cc1)O2 | . | . | . | - | - | .
Cc1nn(-c2ccccc2)c(C)c1NC(=O)COC(=O)c1cc(Br)ccc1O | - | . | - | - | - | -
CN(C)C(=O)c1cccc(-c2ccc3c(c2)[C@H]2[C@H](CCN2C(=O)Cc2ccccc2)[C@@H](CO)N3)c1 | . | . | . | . | - | .
SMILES | Vc quorum ag-1 | DUSP3 inh | Yp Topo-I inh | Mtb BioA inh | TcdB inh | Vc quorum ag-2 | others
CCC(NC(=O)Nc1nccs1)(C(F)(F)F)C(F)(F)F | 17 | - | - | - | . | -
FC(F)(F)c1nnc2sc(-c3cccs3)nn12 | 17 | - | - | - | . | -
CCOC(=O)c1c(C)[nH]c(C(=O)COC(=O)C2(C)CC2(Cl)Cl)c1C (stereo not drawn) | - | - | - | - | . | -
Cc1ccc(N2C(=O)C(CN(C)C)C2c2ccccc2)cc1 (stereo not drawn) | 17 | - | - | - | . | -
COC(C(=O)Nc1ccccc1C(=O)N1CCOCC1)c1ccccc1 (stereo not drawn) | - | - | - | - | - | -
Cc1cccc(C(=O)OCC(=O)Nc2c(C)nn(-c3ccccc3)c2C)c1O | - | . | - | . | - | .
